# Reference: PubChem BioAssay (NCATS)
# Records with an inconclusive call do not appear. Unmarked numbers belong to inactive results. Active and inactive are the calls of the source. The call rests on the fitted dose curve; in most records, active means well fitted inhibition curve with a large enough effect; inconclusive means small, poorly fitted or top-dose-only effect, or effect the other way; inactive means flat fitted curve, though single readings scatter.
# Experiment: Quantitative high throughput screen for delayed death inhibitors of the malarial parasite plastid, 48 hour incubation (AID 488752); further: nearly all actives have a fitted effect of over 65% in size
# Details: Plasmodium falciparum growth; series mostly up to 28.7 µM; activity change, negative = inhibition: at the top concentration
# Description: NIH Molecular Libraries Probe Production Network [MLPCN]
# NIH Chemical Genomics Center [NCGC]
# Assay Provider: David Fidock and Eric Ekland, Columbia University
# The goal of this screen is to discover new antimalarial compounds that act by inhibiting the development of the apicoplast in the malarial parasite Plasmodium falciparum. The biochemical processes that make this organelle essential for erythrocytic stage parasites are not well understood. However, antibiotics, such as azithromycin and tetracycline, which target the apicoplast translational machinery, have a potent antimalarial effect.
# We have developed a cell-based assay that measures parasite growth based on the expression of an integrated copy of a firefly luciferase reporter. To detect small molecules that cause this 'delayed death' phenotype, erythrocytes infected with the luciferase-expressing parasites were incubated with compounds for either one or two generations, corresponding to 48 and 96 hours, respectively. Compounds that inhibit parasite growth in the second generation, but not the first, should be enriched in antimalarials that target the apicoplast. Growth inhibition is detected by a decrease in luciferase activity
# Four microliters of culture medium (RPMI 1640 with 0.5% w/v Albumax (GIBCO), 24 mM sodium bicarbonate and 10 ug/mL gentamycin) were dispensed by a Multi-drop Combi into white solid 1536-well plates (Grenier) and 23 nL compound was added by a pin tool. Four microliters of infected erythrocytes (2% hematocrit, 0.1% parasitemia final concentration) in culture medium were dispensed and the plates incubated for 48 hours at 37 C in 5% CO2. Two microliters of luciferase detection reagent was added and luminescence was detected by a ViewLux (PerkinElmer) reader
# On the % scale 0 is the no-effect control and ±100 the full control effect; potency means the concentration at half of the fitted maximal effect.
SMILES,"activity change, negative = inhibition [%]",Potency
O=C(OCCN1CCCCC1)c1c[nH]c2ccccc12,10.7,–
CCCCCCCCCCCCC/C=C/[C@@H](O)[C@@H](N)CO,-0.417,–
C1CCC(N=C(NC23CC4CC(CC(C4)C2)C3)N2CCOCC2)CC1,-9.19,–
O=C(Nc1cc(C(=O)Nc2ccc(S(=O)(=O)O)cc2S(=O)(=O)O)cc(C(=O)Nc2ccc(S(=O)(=O)O)cc2S(=O)(=O)O)c1)Nc1cc(C(=O)Nc2ccc(S(=O)(=O)O)cc2S(=O)(=O)O)cc(C(=O)Nc2ccc(S(=O)(=O)O)cc2S(=O)(=O)O)c1,6.14,–
NCCNS(=O)(=O)c1cccc2cnccc12,-5.66,–
CC(N)=NCc1cccc(CN)c1,-23.4,–
COc1[nH]c2ccc(F)cc2c1C(=O)OCC1CCN(CCNS(C)(=O)=O)CC1,–,11.7 µM (active)
CCCn1c(=O)c2[nH]c(-c3ccc(OCC(=O)Nc4ccc(C#N)cc4)cc3)nc2n(CCC)c1=O,5.61,–
NCCCCCCNS(=O)(=O)c1cccc2c(Cl)cccc12,9.08,–
CN(C)CCCCSC(=N)N,-0.944,–
COc1cc2c(cc1C(F)(F)F)N(C(=O)Nc1cc(F)cc(-c3cccnc3)c1)CC2,–,2.94 µM (active)
C/C=C1\C(=O)CC2C3CCC4=CC(=O)CC[C@]4(C)C3CC[C@]12C (some centres undefined),-1.57,–
O=C(O)c1cc(=O)c2ccc(Cl)cc2[nH]1,14.2,–
COc1ccccc1NC(=O)Nc1nc(-c2cccnc2)nc2ccccc12,2.52,–
Cn1cnc2c(NC3CCCC3)ncnc21,10.3,–
NC(CCC(=O)NCS(=O)(=O)O)C(=O)O (centres undefined),12.2,–
COC(=O)c1c(-c2cc(OC)c(OC)c(OC)c2)c2ccnc(OCc3ncccn3)c2c(=O)n1Cc1ccnc(C)c1,–,9.28 µM (active)
Cc1cccc(C)c1NC(=O)C[N+](C)(C)C,22.9,–
COc1ccc2c(c1)c(CC(=O)N1CCOCC1)c(C)n2C(=O)c1ccc(Cl)cc1,-18.6,–
